Assay outcomes as filed in PubChem.
GLP-1R inv ag: qHTS of GLP-1 Receptor Inverse Agonists (Inhibition Mode); Potency, µM (top dose mostly 38.3 µM), inactives show top-dose activity change, negative = inhibition, actives largely listed as inhibitors; HEK293 GLP-1R CRE-luciferase, luminescence, 24 h; GLP-1R form is constitutively active; 410,000 tested, 1.6% active; AID 624417, 2012; Glucagon-like peptide 1 receptor (Homo sapiens), P43220; further: potency means the concentration at half of the fitted maximal effect; on the % scale 0 is the no-effect control and ±100 the full control effect; nearly all actives have a fitted effect of over 55% in size
Target sequence (P43220 whole entry, looked up): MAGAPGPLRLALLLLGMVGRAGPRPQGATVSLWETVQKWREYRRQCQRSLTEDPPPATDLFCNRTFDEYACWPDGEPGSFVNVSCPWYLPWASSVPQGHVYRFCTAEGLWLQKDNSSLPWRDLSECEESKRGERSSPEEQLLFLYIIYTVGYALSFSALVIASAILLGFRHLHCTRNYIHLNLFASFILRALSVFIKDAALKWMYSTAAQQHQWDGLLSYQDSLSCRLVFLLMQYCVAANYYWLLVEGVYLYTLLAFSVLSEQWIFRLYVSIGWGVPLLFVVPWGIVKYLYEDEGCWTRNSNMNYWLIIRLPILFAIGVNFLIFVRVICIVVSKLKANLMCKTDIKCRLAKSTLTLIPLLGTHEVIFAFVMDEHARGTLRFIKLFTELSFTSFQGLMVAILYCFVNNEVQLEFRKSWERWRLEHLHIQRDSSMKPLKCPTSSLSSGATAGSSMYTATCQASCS
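Luminescence readout: a drop in cAMP-driven luciferase signal flags inverse agonism at a constitutively active GLP-1R stably expressed in HEK293. Compound exposure lasted 24 hr at 37 deg C, 5% CO2.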
DRD3 antagonist: qHTS of D3 Dopamine Receptor Antagonist: qHTS; D(3) dopamine receptor (Homo sapiens), P35462; D3R cells, DiscoveRx beta-arrestin luminescence, antagonist mode; hits give low values; max response, negative = inhibition, %; 360,000 tested, 2.5% active; AID 652054, 2013; in the data active means max response below about -50%; inconclusive means no clear call, values can overlap the other calls; further: on the % scale 0 is the no-effect control and ±100 the full control effect
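Cells plated overnight at 1500 cells/well, then exposed to library compounds with dopamine controls for 90 minutes at 37 degrees C. DiscoveRx reagent added for 30–60 minutes at room temperature; luminescence read, quantitative HTS format.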
GLP-1R agonist: qHTS of GLP-1 Receptor Agonists; Potency, µM (series often up to 45.6 µM), without a hit: top-dose activation, actives largely listed as activators; HEK293 GLP-1R CRE-luciferase, luminescence, 4-6 h; cells express a hypersensitive GLP-1R form; Glucagon-like peptide 1 receptor (Homo sapiens), P43220; 380,000 tested, 0.007% active; further: potency means the concentration at half of the fitted maximal effect; % of control where 0% means no effect
DRD3 agonist: qHTS of D3 Dopamine Receptor Agonist: qHTS. D(3) dopamine receptor (Homo sapiens), P35462. D3R DiscoveRx beta-arrestin cells, luminescence, 90 min. max activation, %. 410,000 tested, 0.58% active. AID 652048, 2013; in the data active means max activation above about 30%; further: 0% is about no effect
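Agonist mode: compounds and dopamine controls were applied to plated cells for 90 min at 37 degrees C after an overnight attachment at 1500 cells/well. Luminescent read-out followed 30 - 60 minutes at room temperature with DiscoveRx detection reagent.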
* marks the source's active call; other numbers are inactive results; ? = inconclusive; . = no result shown; [ ] = another dose, or the depositor's remark. An excerpt weighted towards active compounds, which were near 4.3% of everything screened. Unless noted, the call rests on the fitted dose curve; in most records, active means well fitted curve in the direction sought with a large enough effect; inconclusive means small, poorly fitted or top-dose-only effect, or another doubt; inactive means no such curve, though single readings can be large; an effect the other way counts as inactive or inconclusive.

SMILES	GLP-1R inv ag	DRD3 antagonist	GLP-1R agonist	DRD3 agonist
CCOc1ncccc1C(=O)OCc1ccc(C(=O)OC)cc1	7%	-6	11µM*	0
COc1ccc2nc(C)cc(Nc3ccc(N4CCOCC4)cc3)c2c1	?	-21	-1%	-8
COc1ccc(-n2cc(CNCCc3ncc(C)[nH]3)c(-c3ccccc3Cl)n2)cc1	?	-19	6%	-3
COc1cccc(NC(=O)CN(C)C(=O)c2ccccc2OCc2c(C)noc2C)c1	1%	0	8%	-3
CS(=O)(=O)OCC(O)C(O)COS(C)(=O)=O (centres undefined)	.	.	-1%	-16
COc1cc2c(cc1OC)C(c1ccccc1)N(C(=O)CCl)CC2 (centres undefined)	-13%	-62*	-1%	-2
O=[N+]([O-])c1c(NCCCO)cc(SCc2ccco2)c2nonc12	?	-63*	-2%	-7
C(=C\c1ccccc1)/CN1CCN(C(c2cc3ccccc3o2)c2nnnn2C2CCCCC2)CC1 (centres undefined)	-7%	-76*	6%	-13
CCc1sc(Nc2cccc(Cl)c2)nc1-c1cc2cccc(OC)c2oc1=O	?	.	.	29
COCCCn1c(CCC(=O)O)ccc1-c1cccs1	6%	-55*	2%	-4
COc1cc(/C=N/NC(N)=S)cc(Br)c1OCc1ccccc1F	-7%	-51*	0%	-7
Cc1ccc(NC(=O)CN2CCCC2)cc1Br	-33%	-64*	12%	-26
Cc1ccc(C(=O)N2CCN(Cc3ccc4c(c3)OCO4)CC2)c(Cl)c1	6.3µM*	-86*	8%	-24
Cc1snc(S(=O)(=O)/C(C#N)=N/Nc2ccc(C(F)(F)F)cc2)c1C#N	?	-91*	-10%	-2
CCC(CC)c1nn2c(=O)cc(COc3ccc(NC(=O)c4ccccc4C)cc3)nc2s1	-25%	.	-3%	5
COc1ccc(/C(C)=N/Nc2nc(C)cc(-c3ccccc3)n2)cc1	?	9	3%	48*
COC(=O)CNC(c1ccccc1Cl)c1cc(Br)ccc1NS(=O)(=O)c1ccc(C)cc1 (centres undefined)	3.5µM*	1	-18%	-9
CC1=CC(C)(C)n2c(O)c(N=NC(N)=S)c3cccc1c32	4.5µM*	-13	1%	-7
CC(/C=C/C=C(\C)C(=O)O[C@@H]1O[C@H](CO[C@@H]2O[C@H](CO)[C@@H](O)[C@H](O)[C@H]2O)[C@@H](O)[C@H](O)[C@H]1O)=C\C=C\C=C(C)\C=C\C=C(/C)C(=O)O[C@@H]1O[C@H](CO[C@@H]2O[C@H](CO)[C@@H](O)[C@H](O)[C@H]2O)[C@@H](O)[C@H](O)[C@H]1O	.	.	4%	12
Cc1ccc(NC(=O)C(=O)NCC(c2cccnc2)N2CCN(c3ccccc3F)CC2)cc1Cl (centres undefined)	-7%	.	.	-3
COc1ccc(OC(=O)c2nc(SCc3ccc(C)cc3)ncc2Cl)cc1	-3%	.	.	-7
Cc1ccc(S(=O)(=O)NCCc2cn3ccsc3n2)cc1	7%	.	.	17
COc1cccc(C(=O)c2cn(CC(=O)NCc3ccccc3)c3nc(C)ccc3c2=O)c1	-11%	.	.	-3
CCC(C)Sc1cccc(-c2nc3ccccn3c2NCc2ccccc2)c1 (centres undefined)	15%	97	-3%	33*
COc1ccccc1NC(=O)C1=C(C)Nc2nc3ccccc3n2C1c1cccc(Br)c1 (centres undefined)	-3%	.	-5%	6
SMILES	GLP-1R inv ag	DRD3 antagonist	GLP-1R agonist	DRD3 agonist
CCOC(=O)c1ccc(NC(=O)C2(c3ccc(OC)cc3)CCOCC2)cc1	?	0	1%	2
COc1ccc(C(=O)N/C(=C\c2ccco2)C(=O)NCCCn2ccnc2)cc1	0%	-55*	0%	-17
Cc1ccc(NC(=O)Cn2cc(S(=O)(=O)Cc3ccc(F)cc3)c3ccccc32)cc1Cl	?	.	.	-3
O=C(Nc1ccc(Oc2ccccc2)cc1)c1csc([C@@H]2O[C@H](CO)[C@H](O)[C@H](O)[C@H]2O)n1	14%	-92*	-4%	-20
Cn1ccc2c(-c3ccc(CO)cc3)cc3c(c21)C1CCC3C1 (centres undefined)	-3%	-65*	-7%	-14
COC(=O)c1c(-c2ccc(N(C)C)cc2)sc2ccc(OC)cc12	11%	175	24%	134*
Cc1ccc(NC(=O)c2c(C)nc3sc(C(=O)Nc4ccc(F)cc4)c(N)c3c2-c2ccc(C)o2)c(C)c1	-20%	.	.	13
C/C(=N\NC(=O)COc1ccccc1-c1ccccc1)c1cccnc1	-2%	1	15%	6
C[C@H](NC(=O)c1ccco1)C(=O)NCc1cccs1	8%	-2	2%	1
CCOC(=O)C1(C)CCCN(C(=O)c2ccccc2)C1 (centres undefined)	9%	-61*	-7%	-20
CC[C@H](C)[C@H]1CNC(=S)N1CC1CCN(CCCC2CCCC2)CC1	-31%	-78*	-3%	-43
CCOc1ccc(CN2CCCC(CO)(Cc3ccccc3F)C2)cc1 (centres undefined)	?	?	24%	-26
CCN1CCCC1CN(Cc1cc2ccc(C)cc2[nH]c1=O)C(=S)Nc1ccccc1OC (centres undefined)	?	?	-1%	-4
Oc1ccc(N=Nc2nc(-c3ccccc3)c(-c3ccccc3)[nH]2)cc1	5.6µM*	-53*	-1%	-9
COc1ccc(N(C)C(=O)c2ccc3nc(-c4ccccc4)c(-c4ccccc4)nc3c2)cc1	6.3µM*	-23	9%	-5
CCN(CC)CCN1C(=O)/C(=C\c2ccc(Cl)c([N+](=O)[O-])c2)SC1=Nc1ccc(OC)cc1	?	-102*	-4%	-26
CCOC(=O)c1cc(-c2ccccc2)nn1CC1CC(c2ccc(OC)cc2)=NO1 (centres undefined)	?	5	6%	10
CC(C)(C)NCC(O)COc1c(F)cc(Br)cc1F (centres undefined)	-1%	-10	7%	-31
COc1ccc(CNC(=O)C2CCN(S(=O)(=O)c3cccc4nonc34)CC2)cc1OC	7%	.	.	1
CCc1ccc(N2CC(c3nc4ccccc4n3Cc3ccccc3C)CC2=O)cc1 (centres undefined)	?	.	.	7
C=CCOc1ccccc1CNCCCN1CCOCC1	1%	-59*	1%	-14
CCN1C(=O)[C@H]2[C@@H](c3ccc(-c4cccc(Cl)c4)cc3)N[C@@](Cc3ccccc3)(C(=O)OC)[C@H]2C1=O	7.9µM*	-8	-2%	17
COc1ccc(CCNC(=O)c2ccc3c(c2)ncn3-c2ccc(C)cc2C)cc1OC	4%	.	.	3
CC(C)N(C(=O)Cn1cc(SCC(=O)Nc2ccccc2F)c2ccccc21)C(C)C	?	.	.	-6
O=C(O)c1ccc(N2C(=O)/C(=C/C=C/c3ccccc3)SC2=S)cc1	5%	2	-4%	0
CSc1ccc(CN2CCC(C)(Oc3ccc(-n4ccnc4)cc3)C2)cc1 (centres undefined)	?	-97*	1%	-22
CN1CCN(c2ccc([N+](=O)[O-])cc2C(=O)c2ccc(Br)cc2)CC1	?	-56*	-6%	-9
CC(C)N(C(=O)c1ccc2nc(-c3ccccc3)c(-c3ccccc3)nc2c1)C(C)C	?	?	-2%	-8
